Several values for one entry are separate records, joined by “and”; a condition that tells them apart may be missing. Identical values can stand only once. This is part of a sample that, as a whole, favours compounds with a hit. Of some 83,000 tested, about 20% had one in any assay.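 For each line, cells grew in 96-well plates with the test compound present at a single concentration for 48 hours.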 Activity calls are given as the source filed them. How the source made its calls: active means growth percent below 10; inactive means the rest.
How the values were obtained:
Experiment in all cases: NCI-60 one-dose screen, 48 h (100 = growth as untreated, 0 = no growth, -100 = all killed)
Settings in all cases: 10 µM unless noted
HCT-15 colon = system: HCT-15 colon
HT29 colon = system: HT29 colon
SNB-19 CNS = system: SNB-19 CNS
U251 CNS = system: U251 CNS
PC-3 prostate = system: PC-3 prostate
SK-MEL-5 melanoma = system: SK-MEL-5 melanoma
UACC-62 melanoma = system: UACC-62 melanoma
LOX IMVI melanoma = system: LOX IMVI melanoma
SK-MEL-28 melanoma = system: SK-MEL-28 melanoma
SK-MEL-2 melanoma = system: SK-MEL-2 melanoma
EKVX NSCLC = system: EKVX NSCLC
SN12C renal = system: SN12C renal
UO-31 renal = system: UO-31 renal
TK-10 renal = system: TK-10 renal
ACHN renal = system: ACHN renal
CAKI-1 renal = system: CAKI-1 renal
A498 renal = system: A498 renal
CCRF-CEM leukemia = system: CCRF-CEM leukemia
MOLT-4 leukemia = system: MOLT-4 leukemia
SNB-75 CNS = system: SNB-75 CNS

Measured: growth

OCc1cccc(F)c1
inactive: HCT-15 colon 10.2% | HT29 colon 17.7% | SNB-19 CNS 92.2% | U251 CNS 83.5% | PC-3 prostate 91% | SK-MEL-5 melanoma 92.6% | UACC-62 melanoma 84.7% | LOX IMVI melanoma 76.8% | SK-MEL-28 melanoma 116% | EKVX NSCLC 106% | SN12C renal 83.6% | UO-31 renal 75.1% | TK-10 renal 96.5% | CAKI-1 renal 34.2% | A498 renal 111% | CCRF-CEM leukemia 103% | MOLT-4 leukemia 83.5%
active: SK-MEL-2 melanoma 2.28% | ACHN renal -0.315%

COC(=O)c1nc(=S)[nH]c(C(=O)OC)c1C(=O)c1ccc(OC)cc1
inactive: HCT-15 colon 100% | HT29 colon 106% | SNB-19 CNS 101% | U251 CNS 108% | PC-3 prostate 93% | SK-MEL-5 melanoma 97.3% | UACC-62 melanoma 95.9% | LOX IMVI melanoma 94.8% | SK-MEL-28 melanoma 109% | SK-MEL-2 melanoma 104% | EKVX NSCLC 107% | SN12C renal 98.5% | TK-10 renal 110% | ACHN renal 105% | CAKI-1 renal 94.5% | A498 renal 116% | CCRF-CEM leukemia 101% | MOLT-4 leukemia 107%

O=c1[nH]c(=O)c2[nH]c(=O)[nH]c2[nH]1
inactive: HCT-15 colon 99% | HT29 colon 105% | SNB-19 CNS 103% | U251 CNS 101% | PC-3 prostate 96.2% | SK-MEL-5 melanoma 100% | UACC-62 melanoma 99.8% | LOX IMVI melanoma 102% | SK-MEL-2 melanoma 137% | EKVX NSCLC 88.6% | SN12C renal 99.7% | UO-31 renal 85.7% | TK-10 renal 92.1% | ACHN renal 101% | A498 renal 73.9% | CCRF-CEM leukemia 114% | MOLT-4 leukemia 113%

O=C(N=C1C(=O)C2(CCCCC2)C2(N=C(c3ccccc3)OC2=O)C12CCCCC2)c1ccccc1 (stereo not drawn)
inactive: HCT-15 colon 62.3% | HT29 colon 51.5% | SNB-19 CNS 71.5% | U251 CNS 59.6% | PC-3 prostate 42.8% | SK-MEL-5 melanoma 64.6% | UACC-62 melanoma 58.6% | LOX IMVI melanoma 71.5% | SK-MEL-28 melanoma 84.5% | SK-MEL-2 melanoma 76% | EKVX NSCLC 70.5% | SN12C renal 77.8% | UO-31 renal 58.5% | TK-10 renal 86.2% | ACHN renal 80.5% | CAKI-1 renal 70.9% | A498 renal 98.2% | CCRF-CEM leukemia 37.4% | MOLT-4 leukemia 50.5%

COc1cc(NCCCCCCCNC(C)C)c2nccc(C)c2c1
inactive: HCT-15 colon 89.2% and 58.5% | HT29 colon 53.7% and 14.2% | SNB-75 CNS 74.4% and 61.1% | SNB-19 CNS 90.9% and 74.2% | U251 CNS 80.8% and 61.3% | PC-3 prostate 58.1% and 75.9% | SK-MEL-5 melanoma 84.3% and 64.8% | LOX IMVI melanoma 92.5% and 54.7% | SK-MEL-2 melanoma 103% and 126% | EKVX NSCLC 82.9% and 50.6% | SN12C renal 78% and 61.7% | TK-10 renal 90.3% and 67.6% | ACHN renal 91.8% and 67.3% | CAKI-1 renal 87.7% and 45.5% | A498 renal 80.5% and 49.2% | CCRF-CEM leukemia 92.7% | MOLT-4 leukemia 80%
88.2% (inactive) and 3.49% (active): UACC-62 melanoma

CCOC(=O)c1ccncc1
inactive: HCT-15 colon 108% | HT29 colon 104% | SNB-19 CNS 111% | U251 CNS 104% | PC-3 prostate 97.5% | SK-MEL-5 melanoma 95.8% | UACC-62 melanoma 101% | LOX IMVI melanoma 99% | SK-MEL-28 melanoma 110% | SK-MEL-2 melanoma 106% | EKVX NSCLC 104% | SN12C renal 98.9% | UO-31 renal 90.2% | TK-10 renal 99.4% | ACHN renal 119% | A498 renal 86.8% | CCRF-CEM leukemia 108% | MOLT-4 leukemia 104%

O=C(O)C1CSCN1 (stereo not drawn)
inactive: HT29 colon 104% | SNB-75 CNS 109% and 73.5% | SNB-19 CNS 105% and 94% | U251 CNS 104% and 97.6% | PC-3 prostate 99.4% and 112% | SK-MEL-5 melanoma 135% | UACC-62 melanoma 105% and 96% | LOX IMVI melanoma 108% and 102% | SK-MEL-28 melanoma 117% and 114% | SK-MEL-2 melanoma 110% and 84.4% | EKVX NSCLC 102% and 101% | SN12C renal 100% | TK-10 renal 103% and 109% | ACHN renal 101% and 97.9% | CAKI-1 renal 92.9% and 91.4% | A498 renal 113% and 103% | CCRF-CEM leukemia 100% and 121% | MOLT-4 leukemia 75.9% and 106%

COc1ccc(/C=N/NC(N)=S)cc1
inactive: HT29 colon 102% | SNB-75 CNS 87.7% | SNB-19 CNS 100% | U251 CNS 96.7% | PC-3 prostate 86.9% | SK-MEL-5 melanoma 104% | UACC-62 melanoma 101% | LOX IMVI melanoma 95.8% | SK-MEL-28 melanoma 112% | SK-MEL-2 melanoma 97.5% | EKVX NSCLC 64.1% | SN12C renal 96.1% | UO-31 renal 76.4% | TK-10 renal 104% | ACHN renal 101% | CAKI-1 renal 93.3% | A498 renal 73.4% | CCRF-CEM leukemia 69.1% | MOLT-4 leukemia 136%

C/C=C/C(=O)OCCCCCCCCCCCC
inactive: HT29 colon 92.6% | SNB-75 CNS 101% | SNB-19 CNS 85.2% | U251 CNS 98.6% | PC-3 prostate 101% | SK-MEL-5 melanoma 97.7% | UACC-62 melanoma 91.6% | LOX IMVI melanoma 106% | SK-MEL-28 melanoma 114% | SK-MEL-2 melanoma 94.3% | EKVX NSCLC 111% | SN12C renal 81.6% | UO-31 renal 109% | TK-10 renal 92.8% | ACHN renal 103% | CAKI-1 renal 101% | A498 renal 103% | CCRF-CEM leukemia 117% | MOLT-4 leukemia 83.1%

CCN(CC)CCO/N=C1\CC(c2ccc(OC)c(OC)c2)Oc2ccccc21 (stereo not drawn)
inactive: HT29 colon 74.8% | SNB-75 CNS 68% | SNB-19 CNS 98.5% | U251 CNS 93.6% | PC-3 prostate 83% | SK-MEL-5 melanoma 93.4% | UACC-62 melanoma 107% | LOX IMVI melanoma 89.6% | SK-MEL-2 melanoma 104% | EKVX NSCLC 96.3% | SN12C renal 99.1% | UO-31 renal 71.7% | TK-10 renal 86.9% | ACHN renal 101% | CAKI-1 renal 83.3% | A498 renal 112% | CCRF-CEM leukemia 93% | MOLT-4 leukemia 90.6%

Cn1c(-c2ccccc2)cc(=O)cc1-c1ccccc1
active: ACHN renal 0.204%
inactive: HT29 colon 24.7% | SNB-75 CNS 119% | SNB-19 CNS 89% | U251 CNS 82.7% | PC-3 prostate 67.1% | SK-MEL-5 melanoma 95.3% | UACC-62 melanoma 81.5% | LOX IMVI melanoma 73.2% | SK-MEL-28 melanoma 118% | SK-MEL-2 melanoma 10.8% | EKVX NSCLC 121% | SN12C renal 92.6% | UO-31 renal 79% | TK-10 renal 91.5% | CAKI-1 renal 83.6% | A498 renal 106% | CCRF-CEM leukemia 79.8% | MOLT-4 leukemia 81.4%

O=C(c1ccccc1)C1(Br)CCCCC1
inactive: HT29 colon 120% | SNB-75 CNS 95.2% | SNB-19 CNS 92% | U251 CNS 95.6% | PC-3 prostate 99.2% | SK-MEL-5 melanoma 95.7% | UACC-62 melanoma 90.5% | LOX IMVI melanoma 86.7% | SK-MEL-28 melanoma 101% | SK-MEL-2 melanoma 104% | EKVX NSCLC 87.3% | SN12C renal 93.6% | TK-10 renal 103% | ACHN renal 100% | CAKI-1 renal 89% | CCRF-CEM leukemia 97.5% | MOLT-4 leukemia 103%

O=C1c2ccccc2C(c2ccccc2)C1c1ccccc1 (stereo not drawn)
inactive: HT29 colon 98.9% | SNB-75 CNS 63.5% | SNB-19 CNS 91.9% | U251 CNS 101% | PC-3 prostate 80.7% | SK-MEL-5 melanoma 87.5% | UACC-62 melanoma 67.8% | LOX IMVI melanoma 88.5% | SK-MEL-28 melanoma 111% | SK-MEL-2 melanoma 91.1% | EKVX NSCLC 80.2% | SN12C renal 93.5% | UO-31 renal 79.4% | TK-10 renal 124% | ACHN renal 98% | CAKI-1 renal 72.3% | A498 renal 102% | CCRF-CEM leukemia 72.2% | MOLT-4 leukemia 87.8%
